According to PubChem BioAssay (Tox21):
Values without a mark were called inactive. Calls of active or inactive are those of the source. Calls follow the shape of the dose curve; as a rule, active = well fitted curve in the direction sought with a large enough effect in the repeat runs; inconclusive = weak or mixed curves; inactive = flat fitted curve, though single readings scatter.

Assay: qHTS assay to test for compound auto fluorescence at 590 nm (red) in HEK293 cells (AID 720679)
Settings: red autofluorescence 540/590 nm; series mostly up to 91.3 µM
Excerpt: National Center for Advancing Translational Sciences [NCATS]
NIH Chemical Genomics Center [NCGC]
U.S. Environmental Protection Agency [EPA]
National Institutes of Environmental Health Sciences [NIEHS]
National Toxicology Program [NTP]
U.S. Food and Drug Administration [FDA]
Compound auto fluorescence often interferes with screening of the compound library against various biological targets and signaling pathways. Some of these compounds may have fluorophoric properties. Such properties may interfere with the assay outputs resulting in false positives and/or negatives. To decrease such complications and ensure the compound activities are relevant in terms of biological response, the Tox21 10K compound library was screened for auto fluorescence.
From the fluorophores used as reporter signals in our screening assays, the auto fluorescence equivalencies of compounds against three fluorophores have been evaluated: Triamterene, Fluorescein and Rose Bengal sodium for blue, green and red fluorescence, respectively. The fluorescence intensities were measured using Excitation/Emission wavelengths at 405/460nm, 485/535nm and 540/590nm for blue, green and red labels, respectively. This assay includes the red fluorescence data.
Tox21 Assay Protocol Summary:
2,000 HEK293 cells in 5 uL of culture medium containing 10% dialyzed FBS per well were dispensed into black wall/clear bottom 1536-well plates using a Multidrop Combi Dispenser (Thermo Scientific). The assay plates were incubated for 4-5 hr at 37C to allow cell attachment to the well bottom, followed by the transfer of 23 nL compound or DMSO vehicle by a pintool work station (Kalypsys, San Diego, CA). After the assay plates were incubated overnight at 37C and 5% CO2, fluorescence intensities in the assay plates were measured by an Envision (PerkinElmer, Shelton, CT) plate reader using three labels for measuring blue, green and red fluorescence at […] 460, 535 and 590nm respectively.
% is scaled to controls: 0 for no effect and ±100 for the full control effect.

SMILES	outcome	fluorescence, % of fluorescent control
O=C(NS(=O)(=O)/C=C/c1ccccc1)c1ccc(F)cc1Cl	inactive	–
CSCC[C@H](NC(=O)[C@H](Cc1c[nH]c2ccccc12)NC(=O)CCNC(=O)OC(C)(C)C)C(=O)N[C@@H](CC(=O)O)C(=O)N[C@@H](Cc1ccccc1)C(N)=O	inactive	–
CC1C(C)(C)C2=C(C(=O)CCC2)C1(C)C (stereo not given)	inactive	–
O=c1[nH]c2cc(C(F)(F)F)c(N3CCOCC3)cc2n(CP(=O)(O)O)c1=O	inactive	–
CC(C)(O)c1coc(S(=O)(=O)NC(=O)Nc2c3c(cc4c2CCC4)CCC3)c1	inactive	–
CCCCCCCCCCCCCCN(C)C	–	0.0361% [at 18.6 µM]
CCC(=O)OCc1ccc(OC)cc1	inactive	–
O=C(O)CNC(=O)c1ccccc1I	inactive	–
O=P(O)(O)Oc1ccccc1	inactive	–
CC(=O)N[C@@H](Cc1ccc(O)cc1)C(=O)O	inactive	–
O=S(=O)(Cl)c1c(Cl)cccc1Cl	inactive	–
CCC(Cl)CC(Cl)C(Cl)C(Cl)C(Cl)C(C)Cl (stereo not given)	–	-0.173% [at 13.4 µM]
O=C(O)CCC(=O)c1ccc(-c2ccccc2)cc1	–	-0.0888% [at 18.6 µM]
O=C1OC[C@H](Cc2cccc(O)c2)[C@H]1Cc1cccc(O)c1	inactive	–
O=[N+]([O-])C1(Br)COCOC1	inactive	–
CCN(CC)CCOc1ccccc1C(=O)CCc1ccccc1	inactive	–
CCO[Si](C)(CCCOCC1CO1)OCC (stereo not given)	inactive	–
CC(C)c1ccc(C(=O)N=C(N)N)cc1S(C)(=O)=O	inactive	–
CC(C)(C)C1(CCc2ccc(Cl)cc2)CO1 (stereo not given)	inactive	–
CC(=O)C(C)=O	inactive	–

SMILES	outcome	fluorescence, % of fluorescent control
O=C(O)c1ccc(O)cc1O	inactive	–
O=C1c2ccccc2C(=O)c2c(O)ccc(O)c21	inactive	–
CC(C)N(C)C	inactive	–
CC1=CC[C@@H]2C[C@H]1C2(C)C	–	-0.712% [at 18.6 µM]
O=NN(CCCl)C(=O)NCCCl	inactive	–
c1ccc(CNc2ncnc3c2ncn3C2CCCCO2)cc1 (stereo not given)	inactive	–
Cc1ccccc1S(N)(=O)=O	inactive	–
CCCCC(CC)COS(=O)(=O)O (stereo not given)	inactive	–
C[C@@H]1C[C@H]2[C@@H]3CCC4=CC(=O)C=C[C@]4(C)[C@@]3(F)[C@@H](O)C[C@]2(C)[C@@]1(O)C(=O)COP(=O)(O)O	inactive	–
CC(C)CC(O)CC(C)C	inactive	–
CS(=O)(=O)c1ccc([C@@H](C[C@H]2CCC(=O)C2)C(=O)Nc2cnccn2)cc1Cl	inactive	–
CC(CN(CCN(CC(C)OCCO)CC(C)OCCO)CC(C)OCCO)OCCO (stereo not given)	inactive	–
CCCCCCC(CO)CCCC (stereo not given)	inactive	–
O=C(CCS)OCC(COC(=O)CCS)(COC(=O)CCS)COC(=O)CCS	inactive	–
C=CCOC(=O)COCCC(C)C	inactive	–
Cc1cn([C@H]2C[C@H](F)[C@@H](CO)O2)c(=O)[nH]c1=O	inactive	–
O=C1[C@@H]2[C@H]3CC[C@H](C3)[C@@H]2C(=O)N1CCCCN1CCN(c2ncccn2)CC1	inactive	–
O=C(Nc1ccc(C(=O)O)c(O)c1)c1ccccc1	inactive	–
O=C1NC(=O)c2cccc3cccc1c23	inactive	–
CC(=O)NCCO	inactive	–
